CRFBP-R2 block = antagonists of CRF-BP/CRF-R2 complex, primary screen, cell-based, HEK293, calcium dye fluorescence, uHTS. CRF-induced calcium fluorescence. inhibition, % at 11.8 µM. 350,000 compounds, 0.59% hits;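 active = inhibition of the ligand-induced calcium signal above about 50% at the single tested concentration, limit read from the data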
ANO1 activ = TMEM16A chloride channel activators or potentiators, primary screen, cell-based, HTS. 340,000 compounds, 0.3% hits. AID 623877, 2012. B-score at 10 µM. Anoctamin-1 (Mus musculus), Q8BHY3. HEK293 TMEM16A/YFP-H148Q/I152L, iodide quench fluorescence; hits give low values;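 active = fluorescence-ratio B-score plate-corrected deviation score at least 3 library SD below zero, with starting fluorescence score within 5 deviations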;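 note: channel opened by trigger with iodide after compound preincubation; score built on the fluorescence ratio of max minus min over baseline; more negative score means more quench and so TMEM16A activation or potentiation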
NR3A LBD binder = binders of NR3A ligand-binding domain, primary screen, biophysical, differential scanning fluorimetry, uHTS; Glutamate receptor ionotropic, NMDA 3A (GRIN3A) ligand-binding domain; NR3A LBD differential scanning fluorimetry, Tm shift; 0% = protein alone, 100% = glycine-bound protein; Tm shift relative to glycine control, % at 25 µM; 340,000 compounds, 2.5% hits; AID 1259313, 2017;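 active = melting temperature shift of at least 10% of the positive control shift, at one fixed dose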
CRFBP-R2 agonist = agonists of CRF-BP/CRF-R2 complex, primary screen, cell-based, HEK293, calcium dye fluorescence, uHTS; activation, % at 13.2 µM; 350,000 compounds, 0.46% hits; calcium dye fluorescence (FLIPR); percent of saturating CRF peptide response; CRF-binding protein / CRF receptor 2 complex (human);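 active = activation of at least 50%, plus an integration ratio under a set limit after plate pattern correction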;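 note: plate controls were neutral control wells without compound for no effect and CRF at EC100 for full effect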
TMEM16A inh = TMEM16A chloride channel inhibitors, primary screen, cell-based, HTS; Anoctamin-1 (Mus musculus), Q8BHY3; HEK293 TMEM16A/YFP iodide influx fluorescence, ionomycin; normalized B-score (activity score, 25-100; higher = stronger inhibition) at 10 µM; 310,000 compounds, 1.2% hits; AID 588511, 2011;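 active = ratio plate-corrected score three or more library SD toward inhibition, starting fluorescence score within five deviations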;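 note: score derived from kinetic fluorescence span divided by baseline fluorescence per well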
MPTP inh = mitochondrial permeability transition pore inhibitors, primary screen, biochemical, isolated mouse mitochondria, absorbance; 360,000 compounds, 1.4% hits; inhibition, % at 10 µM; Ca2+ swelling absorbance, 30 min;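 active = inhibition of 50% or more, scaled per plate between neutral and stimulator controls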;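 note: 0% = DMSO wells given calcium and 100% = 1 mM EGTA wells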
TMEM16A reconf = TMEM16A chloride channel inhibitors, confirmation, cell-based, re-confirmation | 2,300 compounds, 39% hits | shares compounds with TMEM16A inh | inhibition, % at 10 µM | HEK293 TMEM16A/YFP-H148Q, iodide quench fluorescence; ionomycin added to raise cell calcium;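 active = mean duplicate percent inhibition, scaled so buffer wells are 0 and the reference blocker 100, over three buffer SD above buffer mean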
HEK293 Ca mobil = calcium mobilization in TMEM16A/YFP HEK293 cells, confirmation, counter-screen for TMEM16A inhibitor project. shares compounds with TMEM16A inh. Fluo4 calcium mobilization. calcium response (% of ionomycin), % at 10 µM. 2,300 compounds, 2% hits. AID 652231, 2013;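 active = duplicate-averaged calcium signal over 20% of the ionomycin maximum, relative to buffer baseline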;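 note: each well's signal is peak minus trough fluorescence divided by its pre-addition baseline; 0% = buffer wells and 100% = ionomycin wells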
Parental YFP cnt = iodide YFP quench changes in parental YFP-HEK293, counter-screen for TMEM16A inhibitor project, cell-based. shares compounds with TMEM16A inh. ionomycin. YFP ratio F(max-min)/F0 at 10 µM. 2,300 tested, under 10 active;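 active = yellow fluorescent protein signal ratio exceeding the buffer control mean by over 5 SD of those controls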;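 note: ratio is mean of duplicate wells from kinetic YFP trace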
ClC-1 inh = ClC-1 chloride channel inhibition, selectivity assay for TMEM16A inhibitor project, cell-based, voltage-dependent ClC-1. CHO ClC-1-YFP, iodide influx fluorescence quench; iodide control reads 0, buffer control 100. 2,300 tested, under 10 active. ratio percent, % at 10 µM. shares compounds with TMEM16A inh;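 active = duplicate-mean ratio percent above the mean of iodide-only control wells, which defines zero, plus 5 of their SD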;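 note: higher percent means stronger block of ClC-1 iodide influx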
Target sequence (P35524 whole entry, looked up): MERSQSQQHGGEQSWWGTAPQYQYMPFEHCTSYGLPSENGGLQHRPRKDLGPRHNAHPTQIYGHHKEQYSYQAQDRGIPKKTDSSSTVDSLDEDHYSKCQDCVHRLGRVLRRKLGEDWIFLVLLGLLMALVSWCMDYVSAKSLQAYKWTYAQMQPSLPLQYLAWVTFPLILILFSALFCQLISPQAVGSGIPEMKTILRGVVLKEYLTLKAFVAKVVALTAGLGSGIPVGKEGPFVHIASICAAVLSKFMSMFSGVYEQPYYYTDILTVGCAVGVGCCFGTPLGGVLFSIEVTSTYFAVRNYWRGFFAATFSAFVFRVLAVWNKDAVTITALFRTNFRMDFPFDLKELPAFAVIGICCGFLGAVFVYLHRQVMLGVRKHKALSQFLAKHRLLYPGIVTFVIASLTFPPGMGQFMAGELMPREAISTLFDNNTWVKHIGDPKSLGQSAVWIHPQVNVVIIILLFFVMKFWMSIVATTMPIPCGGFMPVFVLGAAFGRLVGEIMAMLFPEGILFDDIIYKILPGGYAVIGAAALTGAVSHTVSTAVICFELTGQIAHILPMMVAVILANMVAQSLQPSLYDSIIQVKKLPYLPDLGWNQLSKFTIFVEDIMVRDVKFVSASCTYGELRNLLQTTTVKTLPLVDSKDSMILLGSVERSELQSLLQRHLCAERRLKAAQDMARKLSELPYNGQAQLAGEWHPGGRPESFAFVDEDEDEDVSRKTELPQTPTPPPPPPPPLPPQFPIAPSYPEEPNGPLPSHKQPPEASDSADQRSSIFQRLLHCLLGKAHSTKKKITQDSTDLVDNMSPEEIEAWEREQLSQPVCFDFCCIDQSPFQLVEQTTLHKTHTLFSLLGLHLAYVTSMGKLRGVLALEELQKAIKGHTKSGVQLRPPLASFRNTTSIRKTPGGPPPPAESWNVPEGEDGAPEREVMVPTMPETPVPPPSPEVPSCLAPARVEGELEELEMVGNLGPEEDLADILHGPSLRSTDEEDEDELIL
Rh123 counter = fluorescence retest of MPTP screen hits in isolated mitochondria, single concentration | shares compounds with MPTP inh | membrane potential, Rhodamine 123 fluorescence | inhibition, % at 10 µM | 5,000 compounds, 78% hits | AID 624504, 2012; in the data active = inhibition above about 22%;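 note: 0% = DMSO vehicle and 100% = positive control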
MPTP abs DR = mitochondrial permeability transition pore inhibitors, dose response, biochemical, absorbance, uHTS hits; IC50, µM; AID 651561, 2012; isolated mitochondria swelling; 780 compounds, 58% hits; shares compounds with MPTP inh; in the data active = IC50 below about 20 µM
MPTP cs DR = fluorescent counter-screen in isolated mitochondria, dose response, counter-screen for MPTP inhibitor project, biochemical, fluorescence, uHTS hits. AID 651564, 2012. isolated mitochondria counterscreen, fluorescence read-out. IC50, µM. shares compounds with MPTP inh. 780 compounds, 49% hits; in the data active = IC50 below about 80 µM
Numbers without * were called inactive; i = inactive; . = not tested or not shown. This is a sample that favours compounds with a hit; in the whole collection about 5.1% have one here.

SMILES	CRFBP-R2 block	ANO1 activ	NR3A LBD binder	CRFBP-R2 agonist	TMEM16A inh	MPTP inh	TMEM16A reconf	HEK293 Ca mobil	Parental YFP cnt	ClC-1 inh	Rh123 counter	others
CCOC(=O)C1=CCN(S(=O)(=O)c2ccc(Cl)cc2)C1c1ccccc1 (stereo unspecified)	.	.	.	.	.	0.9	.	.	.	.	.
COc1ccc([C@H]2CC(=O)C=C(c3ccc(OC(F)(F)F)cc3)C2)cc1	-6.9	i	3.0	1.7	.	5.2	.	.	.	.	.
COc1ccc(CC2(CO)CCN(CC3=Cc4cc(Cl)ccc4OC3)CC2)cc1	-78.9	i	-3.8	8.3	25*	97.4*	16.5%*	i	-1.03	-22.5	106.8*
CCOC(=O)N1CCC2(CC1)NC(=O)c1ccccc1N2	4.0	.	.	2.2	.	-0.3	.	.	.	.	.
CCNC(=O)C1CCCN(C(=O)c2cc(C)oc2C)CC1 (stereo unspecified)	.	.	.	.	.	-0.1	.	.	.	.	.
O=C(c1ccc(CSc2nc3ccncc3[nH]2)cc1)N1CCCCCC1	-6.7	i	0.8	3.2	i	14.8	.	.	.	.	.
Cc1cc(C(=O)Nc2ccon2)cs1	29.8	i	-2.0	5.9	i	-0.5	.	.	.	.	.
COc1ccc(OC)c(-c2oc3ccccc3c(=O)c2O)c1	-8.8	i	-1.0	1.3	i	3.6	.	.	.	.	.
O=C(O)c1cc(NC(=O)c2ccc(Cl)c([N+](=O)[O-])c2)cc(C(=O)O)c1	2.2	i	0.2	0.1	i	0.5	.	.	.	.	.
CCc1ccc(CNC(=O)c2cc3c(C)nc4ccccc4c3o2)cc1	5.3	i	-15.1	-1.8	i	44.3	.	.	.	.	.
CCN1CCN(C(=O)/C=C/c2ccc(C(C)C)cc2)CC1	-3.6	i	-2.7	-1.2	i	-0.3	.	.	.	.	.
O=c1c(Cc2ccccc2)c(O)c2cccc3c4c(n1c23)CCCC4	-10.1	i	0.9	-1.2	25*	66.0*	41.0%*	i	-0.917	-8.0	79.6*
CC(C)(C)c1cccc(Cn2nnc3ccccc32)c1O	-3.2	i	-11.2	-0.4	100*	82.2*	24.5%*	i	-1.04	-25.0	96.7*
CCN(CC)S(=O)(=O)c1cccc(NC(=O)CNc2cccc(S(=O)(=O)N3CCCC3)c2)c1	-8.3	i	-4.1	-4.8	25*	89.9*	i	i	-1.03	-16.5	101.1*
O=C(Nc1cccc(S(=O)(=O)N2CCCCC2)c1)Nc1ccc(Cl)cc1Cl	-2.1	i	9.7	0.1	100*	84.9*	i	i	-0.891	-17.5	72.8*
CCCCc1c(-c2cccc(Cl)c2)ncn1CCc1ccccc1OC	.	.	.	.	.	2.8	.	.	.	.	.
COc1cc(CN2CCCC(N3CCN(c4ccc(F)cc4)CC3)C2)ccc1F (stereo unspecified)	-8.5	i	-1.3	3.0	i	1.0	.	.	.	.	.
CCOC(=O)c1sc(NC(=O)CSc2n[nH]c(-c3ccc(Cl)cc3Cl)n2)c(C#N)c1C	6.0	i	33.0*	18.3	25*	83.3*	50.5%*	i	-0.931	-13.5	82.8*
CCCCCc1cc(O)c2c(C)cc(=O)oc2c1	16.1	i	-5.1	12.4	100*	86.2*	16.5%*	i	-0.971	-7.5	79.4*
O=C(CN1C(=O)S/C(=C\c2ccccc2)C1=O)Nc1cc([N+](=O)[O-])ccc1O	-2.1	i	23.3*	-3.5	100*	57.8*	22.5%*	i	-1.04	-11.0	79.1*
O=C(NNC(=S)Nc1ccc(Cl)c(Cl)c1)c1cccc([N+](=O)[O-])c1	18.4	i	21.5*	-2.0	100*	70.4*	78.5%*	i	-0.847	-13.5	52.0*
O=C(CNC(=O)c1[nH]cnc1C(=O)NC(c1ccccc1)c1ccccc1)OCc1ccccc1	-2.2	i	-7.7	0.6	i	0.1	.	.	.	.	.
CC(C)CCOc1cccc(OCC(=O)Nc2ccncc2)c1	-6.6	i	-10.7	2.0	25*	106.8*	17.0%*	i	-1.23	-8.5	100.5*
O=C(NCCSCc1ccco1)Nc1cc(Cl)cc(Cl)c1	-6.0	i	3.0	0.5	100*	86.5*	33.5%*	i	-0.963	-20.5	90.2*
O=C(CSCC(=O)Nc1ccccc1)N/N=C/c1c(O)ccc2ccccc12	-28.1	i	9.3	17.8	i	2.0	.	.	.	.	.
CCOC(=O)c1sc(NC(=O)c2ccncc2)c(C#N)c1C	36.2	i	-11.4	24.0	25*	96.8*	35.0%*	i	-1.09	-23.0	86.6*
Cc1nc(NS(=O)(=O)c2ccc(Cl)s2)c2c3c(sc2n1)CCCC3	5.8	i	0.6	-0.9	25*	84.4*	17.0%*	i	-0.912	-26.0	76.6*

Assay outcomes deposited in PubChem by several laboratories.
